# Data: PubChem BioAssay AID485317 (Broad Institute, 2010)
# Screen size: about 290,000 compounds; about 11,000 (3.8%) were called active.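 Rule for the calls: active = mean replicate inhibition above about 79%, with every replicate also reaching it (limit read from the data); inconclusive = only one of the two criteria met; inactive = mean below limit and not every replicate reaching it.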 What follows is part of a selection rich in actives, with near analogues and random picks from the rest.
# Biological target: FAD-linked sulfhydryl oxidase ALR (Homo sapiens) (UniProt P55789)
# Sequence (P55789 whole entry, looked up): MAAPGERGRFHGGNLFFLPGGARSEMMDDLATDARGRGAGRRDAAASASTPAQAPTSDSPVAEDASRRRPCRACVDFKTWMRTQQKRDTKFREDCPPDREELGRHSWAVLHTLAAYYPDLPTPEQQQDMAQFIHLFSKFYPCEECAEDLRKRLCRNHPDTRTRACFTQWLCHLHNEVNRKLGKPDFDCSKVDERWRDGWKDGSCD
# Assay: inhibitors of human ALR sulfhydryl oxidase, primary screen, biochemical, H2O2 detection, HRP-luminol luminescence, single point (AID 485317)
# Conditions: purified ALR, DTT oxidation, stronger effect = higher value, concentration not given here
row,SMILES,inhibition
1,Cc1ccc(-n2[nH]c(C)c(/C=N/NC(=O)c3cccc([N+](=O)[O-])c3)c2=O)cc1C,97% (active)
2,COc1ccccc1OCCNC(=O)C(CCSC)NC(=O)COc1ccccc1 (stereo not given),0.393% (inactive)
3,COc1ccccc1C(=O)NCCC(=O)N(C)Cc1cccnc1,-1.19% (inactive)
4,O=C(Nc1cccc(-c2nc3ccccc3[nH]2)c1)c1ccc(C(=O)Nc2cccc(-c3nc4ccccc4[nH]3)c2)cc1,-5.21% (inactive)
5,COc1ccc(NC(=O)c2cc(-c3ccc(C)cc3)on2)cc1,-7.55% (inactive)
6,Cc1ccc(-c2nc(C)sc2CC(=O)O)cc1,99.3% (active)
7,COC(=O)c1ccc(C)c(NC(=O)Cn2c(C)csc2=O)c1,-1.89% (inactive)
8,Cc1ccc(S(=O)(=O)CC(=O)Nc2nnc(C)s2)cc1,-1.7% (inactive)
9,C[C@@H]1CN([C@H](C)CO)C(=O)c2cc(NC(=O)NC3CCCCC3)ccc2O[C@H]1CN(C)S(C)(=O)=O,0.076% (inactive)
10,C[C@H](OC(=O)n1ccnc1)[C@@H]1O[C@@]2(C)CCC[C@@H]1O2,4.53% (inactive)
11,COc1cccc(N2CCN(C(=O)C3CCCN(S(=O)(=O)c4cnc[nH]4)C3)CC2)c1 (stereo not given),98.9% (active)
12,CC(C)c1ccc(NC(=O)NC2CCCCC2)cc1,-0.723% (inactive)
13,O=C(CCc1nc(-c2ccccc2)no1)Nc1cccc(C(=O)NC2CC2)c1,28.1% (inactive)
14,Cc1cccc(C(C)C)c1NC(=O)COC(=O)C1CC(=O)N(Cc2ccccc2)C1 (stereo not given),-1.43% (inactive)
15,COCCCNC(=O)CC1C[C@H](C(=O)N2CCCCC2)[C@@]2(CCc3ccccc3)c3[nH]c4ccccc4c3CCN2C1=O (stereo not given in full),-3.65% (inactive)
16,O=C(COC(=O)c1ccc(O)cc1O)c1ccc2c(c1)OCCO2,9.5% (inactive)
17,Cc1csc(=NC(=O)c2ccccc2)n1CCO,99% (active)
18,COc1ccc(C(=O)C2CCCN(C(=O)c3ccc(OC)o3)C2)c(C)c1 (stereo not given),-4% (inactive)
19,O=S(=O)(c1ccc(F)cc1)N1CCN=C1SCc1cccc(F)c1,-6.25% (inactive)
20,CCCCNc1c(-c2ccc(OC)c(Sc3ccc(OC)cc3)c2)nc2ccc(Cl)cn12,-8.2% (inactive)

row,SMILES,inhibition
1,Fc1ccccc1-c1cc2cc3c(cc2cn1)OCO3,0.64% (inactive)
2,COc1cc(/C=N/NC(=O)c2cc(-c3ccccc3C)nc3ccccc23)cc(OC)c1O,-3.08% (inactive)
3,Cc1ccc(-c2nc(CS(=O)CC(=O)NC3CCCC3)c(C)o2)cc1 (stereo not given),99.1% (active)
4,COc1ccc(C(=O)NC(=S)Nc2ccc(N3CCCC3)cc2)cc1OC,2.05% (inactive)
5,CCOc1ccc(NC(=O)COc2ccc(C(=O)N3CCC(C(N)=O)CC3)cc2OC)cc1,-0.853% (inactive)
6,O=C1CCCCN1CCCC(=O)N1CCCC(Nc2ccc(F)cc2)C1 (stereo not given),17.9% (inactive)
7,CCOc1ccc(C(=O)Nc2ccc(S(=O)(=O)NCC3CCCO3)cc2)cc1OCC (stereo not given),1.23% (inactive)
8,O=S(=O)(Nc1ccc2nc(-c3ccco3)[nH]c2c1)c1ccccc1,88.8% (active)
9,CC(C)N(C(=O)CN1CCN(S(=O)(=O)c2ccc(Br)s2)CC1)C(C)C,-3.29% (inactive)
10,CCC(=O)Nc1ccc(C(=O)CSc2nnc(CNc3ccc(Cl)cc3)o2)cc1OC,0.831% (inactive)
11,COc1ccc(Cc2nnc(SCC(=O)N(c3ccccc3)C(C)C)n(N)c2=O)cc1,-4.76% (inactive)
12,CS(=O)(=O)c1ccc(C(=O)NNC(=O)c2cccs2)cc1,-4.92% (inactive)
13,O=C(c1ccc(Cl)nc1)N1CCN(S(=O)(=O)c2ccc3c(c2)OCCO3)CC1,0.752% (inactive)
14,CN(CC(=O)NC1CCCCC1)S(=O)(=O)c1ccc(Br)s1,-15% (inactive)
15,O=C(CCSc1ccccc1)N1CCN(c2ccccc2F)CC1,-13.1% (inactive)
16,O=C(Nc1ccccc1-c1nc2ccccc2[nH]c1=O)c1cccs1,1.37% (inactive)
17,CCCSc1ccc([C@H]2N[C@@](Cc3ccccc3)(C(=O)OC)[C@H]3C(=O)N(C)C(=O)[C@@H]23)cc1,4.44% (inactive)
18,COc1ccccc1CNS(=O)(=O)c1cc2c3c(c1)CCC(=O)N3CCC2,-0.847% (inactive)
19,CCOc1ccccc1NC(=O)CCc1ccc(C)o1,99.7% (active)
20,O=C(C1CC(=O)N(C2CCCCC2)C1)N1CCN(c2ccccc2)CC1 (stereo not given),68.2% (inactive)

row,SMILES,inhibition
1,O=C(CN1C(=O)c2ccc([N+](=O)[O-])cc2C1=O)Nc1nnc(C2CC2)s1,-1.72% (inactive)
2,CCn1c(NC(=O)c2ccccc2)c(-c2cccs2)c(=O)c2ccccc21,-3.02% (inactive)
3,COc1ccccc1C(=O)Nc1nc2nc(-c3ccccc3)cc(=O)n2[nH]1,97.8% (active)
4,COc1cc(C(=O)NCC(=O)N2CC=C(c3ccccc3)CC2)cc(OC)c1OC,3.4% (inactive)
5,CC(C)CN(C(=O)COC(=O)c1ccc2ccccc2c1)c1c(N)n(Cc2ccccc2)c(=O)[nH]c1=O,1.44% (inactive)
6,CN(Cc1ccccc1)C(=O)CCc1ccccc1,26.4% (inactive)
7,O=c1[nH]c(-c2ccccc2)c(-c2ccccc2)[nH]1,98.6% (active)
8,CCOc1ccccc1Nc1nnc(SCC(=O)NCC2CCCO2)s1 (stereo not given),1.03% (inactive)
9,COc1ccc(C(=O)Nc2ccccc2C(=O)NCc2ccco2)cc1,-4.1% (inactive)
10,C=CCNC(=O)CSc1nc2scc(-c3ccco3)c2c(=O)n1CC=C,-0.872% (inactive)
11,O=C(NNC(=O)C1CCC1)c1ccccc1,-8.4% (inactive)
12,Cc1cccc(NC(=O)CSC(N)=O)c1C,98.7% (active)
13,CCCCOC(=O)CCCc1ccc([N+](=O)[O-])cc1[N+](=O)[O-],-8.65% (inactive)
14,Cc1cc(C)cc(C(=O)NC2C(=O)N3C(C(=O)O)=C(CSc4nnc(C)s4)CSC23)c1 (stereo not given),98% (active)
15,COc1ccc(Cn2c(=S)[nH]c3cc(C(=O)N4CCCCC4)ccc3c2=O)cc1,9.27% (inactive)
16,CCn1c(SCC(=O)Nc2ccc(OC)c(OC)c2)nnc1-c1c[nH]c2ccccc12,-15.3% (inactive)
17,CC(=O)Nc1ccc(C(=O)CSc2nc3ccc(C)cc3[nH]2)cc1,97.9% (active)
18,COC(=O)[C@]1(CC(C)C)N[C@H](c2ccc(SC3CCCCC3)cc2)[C@@H]2C(=O)N(C)C(=O)[C@@H]21,-4.22% (inactive)
19,COc1ccc(-c2csc3ncnc(N4CCN(S(=O)(=O)c5cccc(F)c5)CC4)c23)cc1,0.272% (inactive)
20,O=C(CCNC(=O)c1ccc(Br)cc1)NCC(c1ccco1)N1CCCCC1 (stereo not given),1.52% (inactive)
